The values that follow come from PubChem BioAssay (EPA / NIEHS).

Each structure is given as a SMILES string. Where “and” joins values, the source holds several entries; their conditions need not be identical. Equal entries are not always repeated. Records with an inconclusive call do not appear. A structure can be active in one record and inactive in another. Calls of active or inactive are those of the source. The calls were made as follows: active = hit-call score of the fitted dose curve at least 0.9, where 1 is the maximum; inconclusive = response in the unintended direction; inactive = score below 0.9.

The target of assay [1] is rat Thyrotropin Releasing Hormone Receptor (TRH), Trhr (gene 25570) (UniProt Q01717). The experiment in a line: NVS_GPCR_rTRH: NovaScreen (NVS) G Protein-Coupled Receptor Assay for rat Thyrotropin Releasing Hormone Receptor (TRH) (AID 2283329).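 Also: hit means lower bound tracer signal versus DMSO baseline.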 The essentials:
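Rat forebrain membrane prep, radioligand displacement, filter scintillation readout at 4 h. Single conc 25 uM, duplicate; actives retested as concentration series. DMSO = negative control/baseline.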

Assay [2] can be described thus: NVS_IC_rCaBTZCHL: NovaScreen (NVS) Ion Channel Assay for Calcium Channel, Type L, Benzothiazepine Site (CaBTZCHL) (AID 2283337). In short, it runs like this:
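Rat cortical membrane preparation incubated 1.5 h with compound and benzothiazepine-site radioligand; loss of filter-bound counts versus DMSO marks displacement. Initial duplicate testing at 25 uM, actives followed up in concentration series.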

Assay [3] deals with rat Neonicotinoid receptor (NNR), Chrna7 (gene 25302) (UniProt Q05941). The experiment in a line: NVS_LGIC_rNNR_BungSens: NovaScreen (NVS) Ligand-Gated Ion Channel Assay for rat Neonicotinoid receptor (NNR) (AID 2283315). In short, it runs like this:
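Rat cortical membrane preparation incubated 2.5 h with tritiated or iodinated radioligand and test chemical. Bound radioactivity was filtered and counted by scintillation, and displacement was analysed against DMSO.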

The target of assay [4] is human Peripheral-type Benzodiazepine Receptor (PBR), TSPO (gene 706) (UniProt P30536). Description: NVS_MP_hPBR: NovaScreen (NVS) Membrane Protein Assay for human Peripheral-type Benzodiazepine Receptor (PBR) (AID 2283331).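 Also: hits reduce radioligand binding relative to DMSO baseline.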 In short, it runs like this:
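Cell-free radioligand displacement, human colonic membranes, 1 h exposure. Filter radiodetection read-out. Single-concentration duplicates (25 uM), then concentration-response for actives; DMSO negative control.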

In assay [5] the target is rat Peripheral-type Benzodiazepine Receptor (PBR), Tspo (gene 24230) (UniProt P16257). Description: NVS_MP_rPBR: NovaScreen (NVS) Membrane Protein Assay for rat Peripheral-type Benzodiazepine Receptor (PBR) (AID 2283335). In short, it runs like this:
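Competitive displacement of specific radioligand from rat kidney membrane PBR, read by filtration and scintillation after 1 h. Compounds first tested at 25 uM in duplicate, then in concentration series; signal loss relative to DMSO.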

The target of assay [6] is rat Histamine Receptor (H3), Hrh3 (gene 85268) (UniProt Q9QYN8). The experiment in a line: NVS_GPCR_rH3: NovaScreen (NVS) G Protein-Coupled Receptor Assay for rat Histamine Receptor (H3) (AID 2283303). The essentials:
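Filter-binding radioligand competition on rat forebrain membranes, 1 h incubation; compounds screened at 25 µM in duplicate and followed in concentration series to 50 µM, loss of bound signal vs DMSO.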

The next assay deals with Adra2b (gene 24174) (UniProt P19328). The experiment in a line: NVS_GPCR_rmAdra2B: NovaScreen (NVS) G Protein-Coupled Receptor Assay for hybird cells Adrenergic, Alpha 2B Receptor (Adra2B) (AID 2283306). In short, it runs like this:
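Compounds screened first at 25 uM in duplicate, with actives followed up in concentration-response; specific radioligand displacement from hybrid neuroglioma/blastoma cell membrane preparations measured by filter scintillation counting after 1 h, normalized to DMSO.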

Assay [7] has as its target rat Glutamate Metabotropic Receptor 5 (MGluR5), Grm5 (gene 24418) (UniProt P31424). The experiment in a line: NVS_GPCR_rmMGluR5: NovaScreen (NVS) G Protein-Coupled Receptor Assay for rat Glutamate Metabotropic Receptor 5 (MGluR5) (AID 2283307). In short, it runs like this:
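Compounds first screened in duplicate at 25 uM, then in concentration series up to 50 uM if over threshold. Radioligand displacement on rat whole-brain membranes, filtration and scintillation counting after 1.5 h; binding loss relative to DMSO.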

The target of assay [8] is rat Neurokinin-1 Receptor (NK1), Tacr1 (gene 24807) (UniProt P14600). The experiment in a line: NVS_GPCR_rNK1: NovaScreen (NVS) G Protein-Coupled Receptor Assay for rat Neurokinin-1 Receptor (NK1) (AID 2283309). In short, it runs like this: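 Competitive radioligand binding to NK1 in rat submaxillary membranes, 1 h incubation, filtration and scintillation read-out. Compounds first screened at 25 uM in duplicate, then concentration-response for actives; signal loss relative to DMSO.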
rat Neurokinin-1 Receptor (NK1), Tacr1 (gene 24807), sequence (P14600 whole entry, looked up): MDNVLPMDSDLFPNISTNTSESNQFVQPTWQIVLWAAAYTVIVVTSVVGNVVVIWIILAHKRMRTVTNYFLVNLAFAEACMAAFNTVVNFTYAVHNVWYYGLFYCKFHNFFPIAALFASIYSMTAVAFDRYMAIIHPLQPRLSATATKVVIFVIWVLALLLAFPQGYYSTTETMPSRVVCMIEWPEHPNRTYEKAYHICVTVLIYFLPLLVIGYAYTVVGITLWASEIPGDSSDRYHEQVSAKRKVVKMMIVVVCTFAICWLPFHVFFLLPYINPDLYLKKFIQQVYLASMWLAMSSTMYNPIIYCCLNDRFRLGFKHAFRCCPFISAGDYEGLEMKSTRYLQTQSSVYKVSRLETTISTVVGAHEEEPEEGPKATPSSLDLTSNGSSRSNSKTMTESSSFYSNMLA

The target of assay [9] is rat Opioid Receptor, Non-selective Sodium (Na+) Binding, Oprm1 (gene 25601) (UniProt P33535). The experiment in a line: NVS_GPCR_rOpiate_NonSelectiveNa: NovaScreen (NVS) G Protein-Coupled Receptor Assay for rat Opioid Receptor, Non-selective Sodium (Na+) Binding (AID 2283311). The essentials:
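Filtration radioligand binding on rat forebrain membrane preparations, read 1.5 h after dosing. Single-concentration 25 µM primary screen in duplicate, followed by singleton concentration series to 50 µM max for actives; DMSO baseline.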

The target in assay [10] is rat Opioid Receptor, Non-selective Binding, Oprm1 (gene 25601) (UniProt P33535). Description: NVS_GPCR_rOpiate_NonSelective: NovaScreen (NVS) G Protein-Coupled Receptor Assay for rat Opioid Receptor, Non-selective Binding (AID 2283318). The essentials: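 Filter-based radioligand displacement using rat forebrain membrane preparations, measured 1.5 h post-dosing. Single-concentration duplicate screen at 25 uM, follow-up in concentration series; activity taken as signal loss relative to DMSO.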
rat Opioid Receptor, Non-selective Binding, Oprm1 (gene 25601), sequence (P33535 whole entry, looked up): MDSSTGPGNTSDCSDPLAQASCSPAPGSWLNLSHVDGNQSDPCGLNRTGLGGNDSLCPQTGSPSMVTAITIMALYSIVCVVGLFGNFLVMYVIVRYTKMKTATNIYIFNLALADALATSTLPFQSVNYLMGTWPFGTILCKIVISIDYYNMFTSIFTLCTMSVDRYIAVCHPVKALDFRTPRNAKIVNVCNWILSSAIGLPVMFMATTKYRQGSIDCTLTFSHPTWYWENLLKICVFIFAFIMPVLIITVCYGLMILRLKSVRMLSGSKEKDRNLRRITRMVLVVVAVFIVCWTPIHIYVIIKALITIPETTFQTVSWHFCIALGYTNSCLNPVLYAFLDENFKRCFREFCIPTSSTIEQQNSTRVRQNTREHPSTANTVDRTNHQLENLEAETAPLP

Assay [11] addresses Sodium channel protein type 1 subunit alpha (Rattus norvegicus) (UniProt P04774). The experiment in a line: NVS_IC_rNaCh_site2: NovaScreen (NVS) Ion Channel Assay for rat Sodium Channel, Site 2 (NaCh) (AID 2283322).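 Also: hit means loss of radioligand binding signal relative to DMSO so AC50 marks displacement.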 The essentials:
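Initial duplicate single-point testing at 25 uM, followed by concentration-response runs for actives. Binding of radioligand to rat forebrain membranes quantified after 1 h via filter-based radiodetection.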

The target of assay [12] is rat Gamma-Aminobutyric Acid Type A Receptor, Non-Selective (GABAR-NonSelective), Gabra1 (gene 29705) (UniProt P62813). Description: NVS_LGIC_rGABAR_NonSelective: NovaScreen (NVS) Ligand-Gated Ion Channel Assay for rat Gamma-Aminobutyric Acid Type A Receptor, Non-Selective (GABAR-NonSelective) (AID 2283326). In short, it runs like this:
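Compounds were first screened in duplicate at 25 uM, with actives run as singleton concentration series (max 50 uM). Binding of a radioligand to rat whole-brain GABA-A preparation was measured by filtration and scintillation counting after 1 h, DMSO baseline.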

The target in assay [13] is Voltage-gated inwardly rectifying potassium channel KCNH2 (Homo sapiens) (UniProt Q12809). The experiment in a line: NVS_IC_hKhERGCh: NovaScreen (NVS) Ion Channel Assay for human Potassium Channel ERG (KhERGCh) (AID 2283333). The essentials:
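Membranes from CHO cells expressing human ERG; displacement of radioligand measured by filtration and scintillation after 0.75 h. Single-concentration duplicate screen at 25 uM, then concentration-response for actives; DMSO baseline.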

In assay [14] the test system is guinea pig Histamine Receptor (H2), gene 100729734. The experiment in a line: NVS_GPCR_gH2: NovaScreen (NVS) G Protein-Coupled Receptor Assay for guinea pig Histamine Receptor (H2) (AID 2283342). In short, it runs like this:
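Guinea pig striatal membrane preparation with specific radioligand; bound counts measured by filtration and scintillation 1 h post-dosing, DMSO as baseline. Chemicals passing a 25 uM duplicate screen were titrated to a 50 uM maximum.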

The subject of the next assay is NCBI gene 100848466. The experiment in a line: NVS_NR_bPR: NovaScreen (NVS) Nuclear Receptor Binding Assay for bovine Progextron Receptor (PR) (AID 2283343).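 As to AC50: actives lower bound radioligand signal below DMSO meaning displacement of the label.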 The essentials: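 Scintillation counts of bound radioligand were read 18 hours after chemical addition to membranes extracted from bovine uterus. Displacement was scored as loss of signal relative to DMSO controls. Screening began at 25 uM in duplicate.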

The target in assay [15] is bovine Gamma-Aminobutyric Acid Type A Receptor BDZ, alpha 5 site (GABARa5), GABRA5 (gene 523515) (UniProt Q08E50). Description: NVS_LGIC_bGABARa5: NovaScreen (NVS) Ligand-Gated Ion Channel Assay for bovine Gamma-Aminobutyric Acid Type A Receptor BDZ, alpha 5 site (GABARa5) (AID 2283323). The essentials:
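Tested first in duplicate at a single 25 uM, with hits re-run in concentration series to a 50 uM maximum. Bovine hippocampal membranes; specific radioligand displacement measured by filter scintillation counting 1 hr post-dose.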

rat Thyrotropin Releasing Hormone Receptor (TRH), Trhr (gene 25570), sequence (Q01717 whole entry, looked up): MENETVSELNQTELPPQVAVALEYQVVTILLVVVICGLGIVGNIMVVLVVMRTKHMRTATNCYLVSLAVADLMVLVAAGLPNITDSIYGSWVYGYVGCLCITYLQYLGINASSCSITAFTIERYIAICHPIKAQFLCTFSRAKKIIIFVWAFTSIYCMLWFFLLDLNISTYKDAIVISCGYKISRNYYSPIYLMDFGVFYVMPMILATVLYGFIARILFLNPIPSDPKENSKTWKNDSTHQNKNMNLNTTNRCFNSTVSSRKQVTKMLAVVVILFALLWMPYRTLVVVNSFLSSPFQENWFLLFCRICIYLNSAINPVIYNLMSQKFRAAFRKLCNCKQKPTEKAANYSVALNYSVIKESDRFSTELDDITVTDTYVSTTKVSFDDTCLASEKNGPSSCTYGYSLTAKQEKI
rat Peripheral-type Benzodiazepine Receptor (PBR), Tspo (gene 24230), sequence (P16257 whole entry, looked up): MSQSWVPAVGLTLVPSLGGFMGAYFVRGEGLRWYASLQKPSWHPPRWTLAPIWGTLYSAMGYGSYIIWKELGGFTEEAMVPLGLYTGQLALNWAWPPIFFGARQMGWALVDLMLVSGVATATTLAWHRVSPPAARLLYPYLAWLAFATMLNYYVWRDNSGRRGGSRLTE
human Peripheral-type Benzodiazepine Receptor (PBR), TSPO (gene 706), sequence (P30536 whole entry, looked up): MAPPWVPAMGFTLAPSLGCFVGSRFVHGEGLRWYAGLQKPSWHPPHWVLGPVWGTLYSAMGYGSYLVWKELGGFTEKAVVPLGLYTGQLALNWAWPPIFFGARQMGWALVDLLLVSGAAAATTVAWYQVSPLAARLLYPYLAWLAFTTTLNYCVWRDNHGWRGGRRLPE
rat Neonicotinoid receptor (NNR), Chrna7 (gene 25302), sequence (Q05941 whole entry, looked up): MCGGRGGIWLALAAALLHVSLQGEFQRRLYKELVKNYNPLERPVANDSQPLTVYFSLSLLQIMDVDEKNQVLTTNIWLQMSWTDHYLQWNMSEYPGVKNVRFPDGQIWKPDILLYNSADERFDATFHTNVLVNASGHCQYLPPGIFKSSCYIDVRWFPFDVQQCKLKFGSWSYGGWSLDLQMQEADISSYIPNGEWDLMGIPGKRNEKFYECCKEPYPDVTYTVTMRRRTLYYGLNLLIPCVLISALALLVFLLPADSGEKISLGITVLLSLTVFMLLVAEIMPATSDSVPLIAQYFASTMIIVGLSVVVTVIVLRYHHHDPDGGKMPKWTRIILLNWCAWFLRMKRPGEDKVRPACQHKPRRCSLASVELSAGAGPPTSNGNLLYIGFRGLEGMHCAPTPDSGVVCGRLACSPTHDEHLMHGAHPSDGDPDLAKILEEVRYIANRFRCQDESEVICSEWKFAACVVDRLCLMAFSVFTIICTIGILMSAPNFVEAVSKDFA
rat Opioid Receptor, Non-selective Sodium (Na+) Binding, Oprm1 (gene 25601), sequence (P33535 whole entry, looked up): as the sequence (P33535 whole entry, looked up) above
rat Glutamate Metabotropic Receptor 5 (MGluR5), Grm5 (gene 24418), sequence (P31424 whole entry, looked up): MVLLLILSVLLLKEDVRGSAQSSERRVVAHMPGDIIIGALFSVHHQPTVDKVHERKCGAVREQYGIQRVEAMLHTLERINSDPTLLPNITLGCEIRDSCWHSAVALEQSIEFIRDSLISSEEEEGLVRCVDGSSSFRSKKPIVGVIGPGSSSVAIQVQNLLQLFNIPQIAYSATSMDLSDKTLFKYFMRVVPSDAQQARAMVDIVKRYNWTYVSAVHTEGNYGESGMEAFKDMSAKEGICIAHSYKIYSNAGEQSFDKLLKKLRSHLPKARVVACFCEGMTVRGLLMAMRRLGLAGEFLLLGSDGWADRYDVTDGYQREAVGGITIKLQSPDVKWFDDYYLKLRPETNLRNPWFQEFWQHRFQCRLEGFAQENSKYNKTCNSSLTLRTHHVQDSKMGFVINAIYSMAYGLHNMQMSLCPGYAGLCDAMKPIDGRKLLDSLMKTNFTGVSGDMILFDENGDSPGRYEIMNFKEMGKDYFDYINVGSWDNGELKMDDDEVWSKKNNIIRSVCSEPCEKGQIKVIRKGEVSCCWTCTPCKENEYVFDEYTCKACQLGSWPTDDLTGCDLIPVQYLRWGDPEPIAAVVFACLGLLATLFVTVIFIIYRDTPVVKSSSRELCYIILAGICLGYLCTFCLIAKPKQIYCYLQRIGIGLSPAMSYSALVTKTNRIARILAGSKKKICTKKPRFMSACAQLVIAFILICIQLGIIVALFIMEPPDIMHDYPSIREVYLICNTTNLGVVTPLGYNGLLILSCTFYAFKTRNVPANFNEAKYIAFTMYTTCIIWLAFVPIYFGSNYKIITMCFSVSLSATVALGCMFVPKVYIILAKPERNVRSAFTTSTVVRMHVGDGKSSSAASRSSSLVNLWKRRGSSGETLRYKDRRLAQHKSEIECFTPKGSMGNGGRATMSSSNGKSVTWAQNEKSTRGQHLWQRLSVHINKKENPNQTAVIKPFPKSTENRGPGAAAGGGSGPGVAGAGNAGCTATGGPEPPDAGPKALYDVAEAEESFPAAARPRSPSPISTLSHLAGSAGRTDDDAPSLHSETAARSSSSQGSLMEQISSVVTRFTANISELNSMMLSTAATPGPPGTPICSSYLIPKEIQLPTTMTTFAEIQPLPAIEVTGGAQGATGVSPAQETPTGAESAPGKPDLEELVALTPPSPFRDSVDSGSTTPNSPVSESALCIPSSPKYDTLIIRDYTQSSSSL
bovine Gamma-Aminobutyric Acid Type A Receptor BDZ, alpha 5 site (GABARa5), GABRA5 (gene 523515), sequence (Q08E50 whole entry, looked up): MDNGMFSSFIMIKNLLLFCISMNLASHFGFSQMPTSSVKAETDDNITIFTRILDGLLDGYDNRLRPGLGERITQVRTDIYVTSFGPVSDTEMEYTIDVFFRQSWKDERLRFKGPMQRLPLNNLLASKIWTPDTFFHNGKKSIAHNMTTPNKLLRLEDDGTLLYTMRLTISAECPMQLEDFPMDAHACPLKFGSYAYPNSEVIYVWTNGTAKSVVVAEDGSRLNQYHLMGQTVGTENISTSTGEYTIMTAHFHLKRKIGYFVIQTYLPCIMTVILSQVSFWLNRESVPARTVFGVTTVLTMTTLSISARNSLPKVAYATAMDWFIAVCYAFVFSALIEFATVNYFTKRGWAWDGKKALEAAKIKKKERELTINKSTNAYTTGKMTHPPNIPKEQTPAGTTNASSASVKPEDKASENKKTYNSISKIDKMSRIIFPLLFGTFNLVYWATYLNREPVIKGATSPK
rat Gamma-Aminobutyric Acid Type A Receptor, Non-Selective (GABAR-NonSelective), Gabra1 (gene 29705), sequence (P62813 whole entry, looked up): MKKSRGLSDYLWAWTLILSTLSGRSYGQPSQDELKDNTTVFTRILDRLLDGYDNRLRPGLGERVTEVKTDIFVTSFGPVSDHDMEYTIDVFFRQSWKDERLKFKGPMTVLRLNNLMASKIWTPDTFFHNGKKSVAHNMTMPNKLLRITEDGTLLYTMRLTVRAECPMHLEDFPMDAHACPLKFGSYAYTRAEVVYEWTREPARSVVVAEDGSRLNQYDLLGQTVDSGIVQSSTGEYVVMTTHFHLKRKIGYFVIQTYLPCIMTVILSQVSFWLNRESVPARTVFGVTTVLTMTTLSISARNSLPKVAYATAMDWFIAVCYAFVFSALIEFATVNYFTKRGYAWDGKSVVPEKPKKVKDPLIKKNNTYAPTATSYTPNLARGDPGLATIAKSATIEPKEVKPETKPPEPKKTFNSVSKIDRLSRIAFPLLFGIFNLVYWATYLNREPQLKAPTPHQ

Regarding `NC(N)=S`, the outcome in assay [1] was inactive.

In the case of `CC(=O)OC(C)(C)C1CC=C(C)CC1` (stereo not drawn), the result in assay [2] was inactive.

In general, AC50 refers to the concentration giving half of the maximal activity seen. Consider `C=C1CC[C@H]2O[C@]2(C)CC[C@@H]2[C@@H]1CC2(C)C`, for which the AC50 in assay [3] is 15.6 µM (active).

In the case of `CC(=O)c1ccc2ccccc2c1`, the outcome in [1] was inactive.

As for `Nc1ccc(N)c([N+](=O)[O-])c1`, the AC50 in assay [4] is 3.27 µM (active) and 1.74 µM (active); in [5], 1.02 µM (active). Further, the call in [5] and in assay [2] was inactive.

`O=C(c1ccc(OCCN2CCCCC2)cc1)c1c(-c2ccc(O)cc2)sc2cc(O)ccc12`: the AC50 in assay [6] was 25 µM (active); with Adra2b (gene 24174), 10.7 µM (active); in assay [8], 18.2 µM (active); in [9], 1.96 µM (active); in assay [10], 3.64 µM (active); in assay [11], 0.869 µM (active). For the same compound, the AC50 was 5.34 µM (active) in assay [13], 6.31 µM (active) in assay [5] and 4.18 µM (active) in [14]. Moreover, the call (in assay [7]; in assay [3]; in assay [12]; in assay [1]; in [2]; in the assay with NCBI gene 100848466) was inactive.

As for `CCCCCC1C(=O)CCC1CC(=O)OC` (stereo not drawn), the AC50 in assay [5] was 11.6 µM (active) and 25 µM (active). The outcome in assay [2] was inactive.

For the compound `CCO[Si](CC)(OCC)OCC`, the outcome in assay [1] was inactive.

For `OCC=Cc1ccccc1`, the call in assay [1] was inactive.

Take `CC(C)(C)c1cccc(O)c1`: the compound was classed as inactive in assay [1].

With `CCCCCCCCCCCCS`, the concentration at half-maximal activity (AC50) in assay [1] is 0.929 µM (active).

Consider `C=C(C)C(N)=O`, for which, in [15], the result was inactive.

Turning to `CCCc1ccc(N)cc1`, in assay [1], the result was inactive.

With `CC(C)C(=O)c1ccccc1`, the result in assay [1] was inactive.

On to `C[C@]12CC[C@@H]3c4ccc(O)cc4CC[C@H]3[C@@H]1CC[C@@H]2O`, for which the AC50 with NCBI gene 100848466 is 0.00898 µM (active).

As to `CCCCCCCCOS(=O)(=O)O`, the compound was called inactive in [1].

`CC(=O)N(C)C`: the compound was called inactive in assay [1].

Take `C=C1CC/C=C(\C)CC[C@@H]2[C@@H]1CC2(C)C`: the result in assay [2] was inactive.

For the compound `CCc1cccc(O)c1`, the result in assay [1] and in [5] was inactive.
